Measurements taken from PubChem BioAssay (NCI).
About 79,000 compounds went through this panel and 15% of them were active in at least one assay; those are over-represented in the sample as a whole. Active and inactive are the calls of the source. Rule as the data show it: active = growth inhibition above about 70%; inactive = the rest.

Key:
[1] = NCI Yeast Anticancer Drug Screen. Data for the rad50 strain (AID 155);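 also: 0% = growth of vehicle-only cultures of the same strain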; conditions: S. cerevisiae rad50 strain growth inhibition, stronger effect = higher value
How it was run: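 Genetically altered yeast (DNA repair pathway); compound treatment; growth inhibition vs vehicle ctrl.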

[2] = NCI Yeast Anticancer Drug Screen. Data for the mec2-1 strain (AID 157); conditions: S. cerevisiae mec2-1 strain, stronger effect = higher value
How it was run: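 Vehicle-treated cultures served as reference for growth inhibition of compound-exposed mec2-1 yeast.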

[3] = NCI Yeast Anticancer Drug Screen. Data for the sgs1 mgt1 strain (AID 161);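 also: 0% = growth of cultures given vehicle only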; conditions: S. cerevisiae sgs1 mgt1 strain, stronger effect = higher value
How it was run: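 Read-out: growth inhibition vs vehicle controls. Cells: mutant yeast strain deficient in DNA damage repair.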

[4] = NCI Yeast Anticancer Drug Screen. Data for the cln2 rad14 strain (AID 165);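 also: 0% = growth equal to vehicle treated cultures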; conditions: S. cerevisiae cln2 rad14 strain, stronger effect = higher value
How it was run: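 Each compound was tested on cln2 rad14 yeast. Inhibition of growth was calculated against vehicle-exposed controls.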

[5] = NCI Yeast Anticancer Drug Screen. Data for the bub3 strain (AID 167); conditions: S. cerevisiae bub3 mutant strain, stronger effect = higher value
How it was run: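 Yeast carrying a defined mutation is treated with each compound, and growth is compared with that of vehicle-exposed cells to give inhibition.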

[6] = NCI Yeast Anticancer Drug Screen. Data for the mlh1 rad18 strain (AID 175); conditions: S. cerevisiae mlh1 rad18 strain growth inhibition, stronger effect = higher value
How it was run: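 Vehicle-treated cultures served as the reference for growth inhibition in a yeast strain carrying DNA damage repair alterations exposed to each compound.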

[7] = at 5.0 µM (retest, dose inferred, filed as 0.5)
[8] = at 50.0 µM (retest, dose inferred, filed as 5.0)

Measured: growth inhibition

CN(C)C(=S)S(=O)(=O)CCCCS(=O)(=O)C(=S)N(C)C
inactive: [1]; [7] -1% | [1]; [8] 3% | [2]; [7] 3% | [2]; [8] 8% | [2]; at 50.0 µM 32.1% | [3]; [7] 2% | [3]; [8] 11% | [4]; [7] -6% | [4]; [8] -1% | [4]; at 50.0 µM 9% | [5]; [7] -2% | [5]; [8] 0% | [5]; at 50.0 µM 20.9% | [6]; [7] -3% | [6]; [8] 7%
active: [1]; at 50.0 µM 86.3% | [3]; at 50.0 µM 92.3% | [6]; at 50.0 µM 81.8%

OC(C1CCC=NN1C(O)(C(F)(F)F)C(F)(F)F)(C(F)(F)F)C(F)(F)F (configuration not stated)
active: [1]; [8] 86% | [1]; at 50.0 µM 89.7% | [2]; [8] 71% | [2]; at 50.0 µM 83.1% | [3]; at 50.0 µM 87.7% | [4]; at 50.0 µM 78.8% | [5]; [8] 78% | [5]; at 50.0 µM 92.5% | [6]; [8] 87% | [6]; at 50.0 µM 94%
inactive: [1]; [7] 8% | [2]; [7] -3% | [3]; [7] -2% | [3]; [8] 69% | [4]; [7] 12% | [4]; [8] 58% | [5]; [7] -6% | [6]; [7] 9%

S=c1[nH]nc(Nc2ccccc2Cl)s1
inactive: [1]; [7] 17% | [1]; [8] 3% | [1]; at 50.0 µM 57.5% | [2]; [7] -21% | [2]; [8] -8% | [2]; at 50.0 µM 32.4% | [3]; [7] -4% | [3]; [8] 15% | [4]; [7] 23% | [4]; [8] 22% | [4]; at 50.0 µM 43.2% | [5]; [7] 1% | [5]; [8] 19% | [5]; at 50.0 µM 57% | [6]; [7] -7% | [6]; [8] -8% | [6]; at 50.0 µM 47.9%
active: [3]; at 50.0 µM 79.8%

Cc1ccccc1C1SCc2nc3ccccc3n21 (configuration not stated)
inactive: [1]; [7] -9% | [1]; [8] -7% | [1]; at 50.0 µM -17.1% | [2]; [7] -3% | [2]; [8] -4% | [2]; at 50.0 µM 8.3% | [3]; [7] -5% | [3]; [8] 1% | [3]; at 50.0 µM 14.7% | [4]; [7] -13% | [4]; [8] -20% | [5]; [7] -4% | [5]; [8] -1% | [5]; at 50.0 µM -6.4% | [6]; [7] -9% | [6]; [8] -9% | [6]; at 50.0 µM -25.1%
active: [4]; at 50.0 µM 75.3%

Oc1c(Cl)c(Cl)c(O)c2c1CCCC2
active: [1]; [8] 98% | [1]; at 50.0 µM 99.3% | [2]; [8] 99% | [2]; at 50.0 µM 99.5% | [3]; [8] 99% | [3]; at 50.0 µM 99.2% | [4]; [8] 99% | [4]; at 50.0 µM 98.9% | [5]; [8] 98% | [5]; at 50.0 µM 99.5% | [6]; [7] 78% | [6]; [8] 99% | [6]; at 50.0 µM 99.4%
inactive: [1]; [7] 46% | [2]; [7] 67% | [3]; [7] 69% | [4]; [7] 14% | [5]; [7] 65%

CCS(=O)(=O)OC(C)CCl (configuration not stated)
active: [4]; at 50.0 µM 70.2%
inactive: [1]; [7] -2% | [1]; [8] -3% | [1]; at 50.0 µM -5.65% | [2]; [7] 1% | [2]; [8] 0% | [2]; at 50.0 µM -14.7% | [3]; [7] 0% | [3]; [8] -1% | [3]; at 50.0 µM 11.8% | [4]; [7] -2% | [4]; [8] 2% | [5]; [7] -2% | [5]; [8] -3% | [5]; at 50.0 µM -4.9% | [6]; [7] -2% | [6]; [8] -5% | [6]; at 50.0 µM 49.5%

O=[N+]([O-])c1ccc(-c2ccc(-c3csc(Nc4ccccc4)n3)o2)cc1
inactive: [1]; [7] 42% | [3]; [7] 44% | [4]; [7] 63%
active: [1]; [8] 96% | [1]; at 50.0 µM 93.2% | [2]; [7] 96% | [2]; [8] 98% | [2]; at 50.0 µM 93.4% | [3]; [8] 97% | [3]; at 50.0 µM 92.6% | [4]; [8] 97% | [4]; at 50.0 µM 90.8% | [5]; [7] 97% | [5]; [8] 98% | [5]; at 50.0 µM 93% | [6]; [7] 98% | [6]; [8] 97% | [6]; at 50.0 µM 90.5%

COc1ccc(/C=C2/C(=O)N(C(=O)c3ccccc3O)N=C2C)cc1OC
inactive: [1]; [7] 13% | [1]; [8] 69% | [1]; at 50.0 µM 66.7% | [2]; [7] -1% | [2]; [8] 59% | [2]; at 50.0 µM 52.9% | [3]; [7] 7% | [3]; [8] 61% | [3]; at 50.0 µM 47.4% | [4]; [7] 22% | [4]; [8] 62% | [4]; at 50.0 µM 56.5% | [5]; [7] 17% | [6]; [7] 15% | [6]; at 50.0 µM 54.6%
active: [5]; [8] 81% | [5]; at 50.0 µM 76.5% | [6]; [8] 79%

NC(Cc1ccc(O)cc1O)C(=O)O (configuration not stated)
inactive: [1]; [7] 0% | [1]; [8] 2% | [1]; at 50.0 µM 7.7% | [2]; [7] 0% | [2]; [8] -1% | [2]; at 50.0 µM 31% | [3]; [7] -1% | [3]; [8] -4% | [3]; at 50.0 µM -7% | [4]; [7] 2% | [4]; [8] -2% | [5]; [7] 5% | [5]; [8] -4% | [5]; at 50.0 µM 3.55% | [6]; [7] -1% | [6]; [8] -1% | [6]; at 50.0 µM 16.4%
active: [4]; at 50.0 µM 74.9%
